The results in this text go back to PubChem BioAssay (NCI).

This is part of a sample that, as a whole, favours compounds with a hit. Of some 83,000 tested, about 20% had one in any assay.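 Assay: single dose, 48 h. Readout: percent growth (0 = no net growth; negative = cell death). Active: <10.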 Calls of active or inactive are those of the source.

In this assay the test system is HOP-92 NSCLC. In words: NCI-60 one-dose screen, 48 h (100 = growth as untreated, 0 = no growth, -100 = all killed). The note with it: 10 µM. On the procedure:
Growth inhibition of the HOP-92 human Non-Small Cell Lung tumor cell line is measured as a screen for anti-cancer activity. Cells are grown in 96 well plates and exposed to the test compound for 48 hours. Compounds are tested at a single concentration, which is 10^-5 M for most compounds. The reported endpoint is percent growth (GI% or GIPRCNT), where numbers from 0 - 100% represent growth inhibition, and numbers from -100% - 0 represent cell death. For example, a value of 40 represents 60% growth inhibition. A value of 0 means no net growth occurred over the course of the experiment. A value of -40 indicates 40% of cells at the beginning of the experiment died by the end of the experiment. A value of -100 means all cells are dead at the end of the experiment.
NCI-60 Human Tumor Cell Lines Screen was performed using the standard one-dose NCI protocol, which is described in more detail at https://dtp.cancer.gov/discovery_development/nci-60/default.htm.
Compounds with GIPRCNT values below 10 were considered active. Activity score was based on GIPRCNT using the following formula: […]
Score is 0 for GIPRCNT values of 100 or above, 50 for GIPRCNT values of 0, and 100 for GIPRCNT values of -100.
Take `Cc1ccc(S(=O)(=O)N/N=C2\CC3CCC2C3)cc1` (stereo not given): the growth was 87.2% (inactive).
For `O=C(/C=C1\C(=O)N(Cc2ccccc2)c2ccccc21)c1ccc(OCCN2CCCCC2)cc1`, the growth was 10.7% (inactive).
Then `CCCC(CCC)Oc1ccc(CCCC2=C(O)c3ccccc3C(=O)C2=O)cc1`, with 28.1% (inactive); and `CCCCCCNC(=O)Oc1ccc(/C(=C(/C)Cc2ccc(OC)cc2)c2ccc(OCCN3CCCCC3)cc2)cc1`, with 60.5% (inactive); and `Cc1nc2ccccc2c(=O)n1-c1cccc(OCc2cn(-c3cccc(O)c3)nn2)c1`, with 81.6% (inactive).
Regarding `Cc1ncc(C(=O)Nc2ccc(CN3CCN(C)CC3)c(C(F)(F)F)c2)cc1C#Cc1c(N)ncc2ccccc12`, the growth was -37.9% (active).
Next, `Nc1nc2c(c3cnccc13)C(c1ccc(Cl)c(Cl)c1)Cc1cnccc1-2` (stereo not given): -45% (active).
Then `CC1=C(C)C[C@]2(C(=O)O[C@H]3CCCC[C@@H]32)[S@](=O)C1`, with 105% (inactive); and `CC(C)(C)OC(=O)N1C/C(=C\c2ccccc2)C(=O)/C(=C/c2ccccc2)C1`, with 69.4% (inactive).
Then `COc1cc(CCNc2cnc3cc(N)cc(N)c3n2)cc(OC)c1`, with 154% (inactive).
`O=c1[nH]c(=S)[nH]c(O)c1/C=C1\C=Nc2ccccc21`: the growth was 54.2% (inactive).
Next, `CCOC(=O)NC1=NCC(C)(C)S1`: 111% (inactive); `O=C(NCCCl)Nc1nccnc1OCc1ccc(F)cc1`: 79.4% (inactive); `CCOC(=O)C1C(=O)C(=O)N(C(C)C)C1C(=O)OCC` (stereo not given): 83% (inactive).
Next, `Cc1ccc2c(O)c(O)cc(NC(C)CCCN)c2n1` (stereo not given): 84.4% (inactive); `Cc1nc(NC(=S)Nc2ccc(F)cc2)sc1C(=O)NNC(=S)Nc1ccc(F)cc1`: 19.7% (inactive); `CCCCn1c(Cc2ccc(OC)cc2)nc2cc(OC)c(OC)cc2c1=O`: 61.9% (inactive).
Then `N/C(=N\O)c1ccncc1`, with 107% (inactive); and `COC(=O)c1ccc2[nH]c(O)c(C(=Nc3ccc(N(C)C(=O)CN4CCN(C)CC4)cc3)c3ccc(N)cc3)c2c1`, with 78.3% (inactive); and `O=C(/C=C/c1cccc(O)c1)c1cccc(-n2cc(-c3ccc(Cl)cc3)[nH]c2=O)c1`, with -35.6% (active).
Consider `N=C(N)c1ccc(-c2ccc(-c3ccc(F)cc3)s2)cc1`, for which the growth was -86.2% (active).
Next, `Oc1ccc2ccccc2c1/C=N\Nc1ccccn1`: -15.1% (active); `Nc1cc(N)c2nc(NCCc3ccc(Cl)c(Cl)c3)cnc2c1`: -54.9% (active).
Turning to `COc1ccc(-c2nc(SCC(C)C)nc(Nc3ccc(C)cc3)c2C#N)cc1`, the growth was 73.9% (inactive).
Then `CC(C)(C)c1ccc([I+]c2ccc(C(C)(C)C)cc2)cc1`, with -9.02% (active); and `COC(=O)c1ccc2[nH]c(O)c(C(=Nc3ccc(N(C)C(=O)CN4CCN(C)CC4)cc3)c3cccc(OC)c3)c2c1`, with 48.3% (inactive).
As for `O=C(C(=O)N1CCOCC1)c1ccc(O[C@H]2O[C@H](CO)[C@@H](O)[C@H](O)[C@@H]2O)cc1`, the growth is 102% (inactive).
Then `CCCCN(CCCC)CCCNc1c2c(nc3ccc(Cl)cc13)CCCC2`, with 73.5% (inactive); and `O=C(Nn1cnc2ccccc21)N1CCCC1`, with 74.1% (inactive).
Then `COc1cccc(CNC(=O)c2cccc(C3CC(=O)c4c(cc(OC)c(OC)c4OC)O3)c2)c1` (stereo not given), with 19.8% (inactive); and `Cc1cc2c(-c3nc4ccccc4n3C)c(O)c(O)cc2c(O)c1-c1c(C)cc2c(-c3nc4ccccc4n3C)c(O)c(O)cc2c1O`, with 52.1% (inactive); and `Oc1ccc([S+](c2ccc(O)cc2)c2ccc(O)cc2)cc1`, with 92.2% (inactive).
Next, `Oc1ccc(CN(Cc2ccc(C(F)(F)F)cc2)Cc2ccc(O)c3ncccc23)c2cccnc12`: -3.41% (active); `CCOC(=O)c1c(C)oc2ncnc(Nc3ccc(NC(=O)Nc4ccc(CC)cc4)cc3)c12`: 94.3% (inactive); `COc1cc(/C=C/C(=O)c2ccc(F)cc2)ccc1OCCCCOc1cc2c(cc1OC)C(=O)N1CCCC1C=N2` (stereo not given): -43.9% (active).
As to `CC(=O)NNC(=O)c1sc(NC(C)=O)nc1C`, the growth is 57.4% (inactive).
Then `CCCCCCCCCCCCCCCCCC1=NCCN1CCNC(C)=O`, with 62.1% (inactive).
In the case of `CC(=O)/C(=C/c1ccc(-c2ccccc2)cc1)C(=O)c1ccccc1`, the growth was 89.9% (inactive).
Next, `Ic1ccc(SSc2ccc(I)cc2)cc1`: 90.7% (inactive); `Cc1c(Cc2ccccc2)c(=O)oc2c(C)c(OCc3n[nH]c(=S)o3)ccc12`: 57.8% (inactive).
